Measured values taken from PubChem BioAssay.
The source made the active and inactive calls.

Assays:
[1] = A549 cell viability effects, profiling panel, calcein-AM fluorescence, 48 h, basal (AID 1162); conditions: higher = more signal
[2] = adipocyte viability effects, profiling panel, cell-based, 3T3-L1 adipocytes, calcein-AM fluorescence, 48 h, basal (AID 1163); conditions: 3T3-L1 adipocytes viability, higher = more signal
[3] = HepG2 cell viability effects, profiling panel, calcein-AM fluorescence, 48 h, basal (AID 1164); conditions: higher = more signal
[4] = MM1S cell viability effects, profiling panel, calcein-AM fluorescence, 48 h, basal (AID 1165); conditions: higher = more signal;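 also: viability of MM1S multiple myeloma cells under basal unstimulated conditions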
[5] = basal RPMI8226 viability, no added stimulus, profiling panel, cell-based, calcein-AM fluorescence, 48 h, PK04 Diversity Set (AID 1166); conditions: RPMI8226 myeloma viability, higher = more signal;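 also: cells grown under basal conditions without added stimulus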
[6] = basal HepG2 mitochondrial membrane potential changes, profiling panel, cell-based, JC-1 fluorescence, 24 h, 100 nL compound (AID 1167); conditions: higher = more signal
[7] = basal 3T3-L1 adipocyte mitochondrial potential changes, profiling panel, cell-based, JC-1 fluorescence, 3T3-L1 adipocytes, 24 h, 100 nL compound (AID 1168); conditions: JC-1 mitochondrial fluorescence, higher = more signal, called active from +8 up or from −8 down
[8] = basal RPMI8226 mitochondrial membrane potential changes, profiling panel, cell-based, JC-1 fluorescence, 24 h, 100 nL compound (AID 1169); conditions: RPMI8226 myeloma, JC-1 mitochondrial potential fluorescence, higher = more signal
[9] = basal MM1S mitochondrial membrane potential changes, profiling panel, cell-based, JC-1 fluorescence, 24 h, 100 nL compound (AID 1170); conditions: higher = more signal
[10] = A549 lung cancer cell viability effects, profiling panel, resazurin fluorescence, 24 h, PK04 Diversity Set (AID 1171); conditions: higher = more signal, called active from +8 up or from −8 down
Also: test concentration not given here.

| SMILES | z-score [1] | z-score [2] | z-score [3] | z-score [4] | z-score [5] | z-score [6] | z-score [7] | z-score [8] | z-score [9] | z-score [10] |
| --- | --- | --- | --- | --- | --- | --- | --- | --- | --- | --- |
| CCN(CC)c1ccc(N2CC=CC34O[C@@H]5/C=C\CCC(C)OC(=O)C5[C@H]3C(=O)N(C(CO)C(C)C)[C@@H]4C2=O)cc1 (stereo not given in full) | -0.0553 | -1.18 | 0.936 | 1.26 | -0.208 | 0.96 | -0.118 (inactive) | 0.0122 | 1.01 | 0.406 (inactive) |
| C=CCOC(=O)[C@H]1[C@@H]2C(=O)O[C@@H](c3ccccc3)[C@@H](c3ccccc3)N2[C@@H](c2ccc(OCCOC(=O)[C@H]3C[C@H]4C(=O)N5CCC[C@H]5C(=O)N4[C@H]3c3ccc(O)cc3)cc2)[C@]12C(=O)Nc1ccccc12 | -0.45 | 1.46 | 0.226 | -0.0596 | -0.653 | -1.37 | 1.22 (inactive) | -0.515 | -0.857 | 0.315 (inactive) |
| O=C1c2ccccc2[C@@]2(Cc3ccccc3N(CCN3CCOCC3)C2=O)[C@H](c2ccc(CO)cc2)N1Cc1ccccc1 | 0.668 | -0.238 | 0.402 | 0.0855 | 0.66 | 0.761 | 0.734 (inactive) | -0.605 | -0.253 | -0.273 (inactive) |
| CCOC(=O)[C@H]1CC=C2CC1C(=O)N1CCC[C@@H]1[C@@H]2O[Si](C)(C)C(C)(C)C (stereo not given in full) | -1.63 | 0.312 | -1.43 | -2.85 | -4.07 | -2.25 | -1.07 (inactive) | -1.06 | 0.167 | 3.69 (inactive) |
| C=CCC(OC(C)=O)[C@@H]1[C@@H](N(Cc2ccc(-c3cccc(C(F)(F)F)c3)o2)C(=O)c2ccc(-c3ccccc3)cc2)c2cc(OCCCO)ccc2N1C(=O)c1ccc(-c2ccccc2)cc1 (stereo not given in full) | 0.0361 | 0.114 | 0.104 | 0.365 | -0.297 | 1.25 | -0.581 (inactive) | 0.287 | 0.872 | -0.176 (inactive) |
| C=C(COC)/C(=C/C[C@@H](OC(C)=O)c1ccc(CO)o1)c1cnc2ccccc2c1 | -0.11 | 0.523 | -0.856 | 0.0139 | -0.672 | -0.733 | -0.306 (inactive) | -0.33 | 1.33 | -0.874 (inactive) |
| COc1ccc(C(=O)Nc2ccc(CN3C(=O)[C@@]4(O[C@@H](CCn5cc([C@H](O)c6ccccc6)nn5)[C@H]([Si](C)(C)c5ccc(OC)cc5)[C@H]4C)c4ccccc43)cc2)cc1 | -0.443 | -0.196 | -4.62 | -2.72 | -3.02 | 1.73 | 1.17 (inactive) | -1.1 | -2.26 | -1.15 (inactive) |
| CCCC[C@H]1OB(O)C[C@H]2C1=C(COc1ccccc1)C[C@H]1C(=O)N(C)C(=O)[C@H]12 | 0.498 | 0.0271 | 0.258 | -1.46 | -0.185 | -1.29 | 0.468 (inactive) | 0.304 | 0.35 | -0.166 (inactive) |
| [N-]=[N+]=NCc1ccccc1C[C@]1(C(=O)O)N=C(c2ccc(OCCCO)cc2)O[C@H]1c1ccccc1N=[N+]=[N-] | -0.882 | 1.09 | -0.826 | -2.06 | -3.85 | -1.93 | -0.456 (inactive) | -1.05 | -0.887 | -1.77 (inactive) |
| C#CCNC(=O)[C@H](Cc1ccccc1)NC(=O)CCC(=O)O | -0.281 | -0.405 | 0.0694 | 0.527 | 0.0189 | -0.821 | -0.536 (inactive) | 0.539 | -0.97 | -0.119 (inactive) |
| CS(=O)(=O)CCOC(=O)C1=CC(CCCO)=CC(c2ccc(CN3CCCC3)cc2)N(Cc2cc3c(cc2Br)OCO3)C=C1C(=O)OCCS(C)(=O)=O (stereo not given) | 1.94 | -0.0958 | -0.0078 | -0.315 | 0.0614 | 3.02 | 0.771 (inactive) | 0.00988 | 1.29 | 0.778 (inactive) |
| COC(=O)[C@@]1(Cc2ccc(OC)cc2)[C@H]2c3cc(C(=O)N4CCCC4)n(Cc4ccccc4)c3C[C@H]2CN1C(=O)c1ccccc1 | -0.549 | 0.39 | -0.331 | -1.63 | -2.12 | 2.44 | -1.07 (inactive) | -0.933 | -1.3 | -2.5 (inactive) |
| COCCOC(=O)N1C(=O)[C@@]2(c3cc(C#Cc4ccc(OC)cc4)ccc31)[C@H](C(=O)N1CCCCCCC1)[C@H]1C(=O)O[C@H](c3ccccc3)[C@H](c3ccccc3)N1[C@@H]2c1ccc(OCCO)cc1 | 1.36 | 1.96 | 0.638 | -1.36 | 0.809 | 0.162 | -6.15 (inactive) | -0.19 | -0.987 | 1.62 (inactive) |
| COCCCNC(=O)[C@@]1(Cc2ccccc2N=[N+]=[N-])N=C(c2ccc(OCCCO)cc2)O[C@H]1c1ccccc1N=[N+]=[N-] | -1.84 | 0.954 | -1.37 | -1.88 | -3.69 | 1.77 | 0.221 (inactive) | -1.22 | -2.03 | -1.76 (inactive) |
| COC(=O)[C@@]1(Cc2ccc(F)cc2)[C@H]2c3cc(C(=O)N(C)C)n(CC4CC4)c3C[C@H]2CN1C(=O)c1ccccc1 | -0.654 | 0.128 | -0.0517 | -2.21 | -3.32 | 1.41 | -0.708 (inactive) | -0.858 | -1.21 | -1.38 (inactive) |
| CC(C)(C)OC(=O)CC[C@@]1(C(=O)NCCN2CCOCC2)N=C(c2ccc(OCCCO)cc2)O[C@@H]1c1ccccc1N=[N+]=[N-] | 1.2 | 0.698 | 1.33 | -0.849 | -0.187 | 0.749 | 1.66 (inactive) | -0.993 | -0.339 | -0.492 (inactive) |
| C=CCNC(=O)[C@H]1[C@@H]2C(=O)O[C@@H](c3ccccc3)[C@@H](c3ccccc3)N2[C@@H](c2ccccc2OCCO)[C@]12C(=O)Nc1ccc(C#CC3=CCCCC3)cc12 | -1.64 | 1.04 | -4.21 | -3.35 | -4.07 | -1.84 | 2.75 (inactive) | -0.853 | -1.84 | -1.27 (inactive) |
| CN1C(=O)C2C=CC(C(O)c3ccc(I)cc3)N(N3CCCCC3)C2C1=O (stereo not given) | -0.481 | -0.111 | -0.619 | -3.7 | -0.955 | -0.62 | -0.435 (inactive) | -0.484 | -0.624 | -0.799 (inactive) |
| COC(=O)[C@@]1(Cc2ccccc2)[C@H]2c3cc(C(=O)N4CCCC4)n(CC4CC4)c3C[C@H]2CN1C(=O)c1ccccc1 | -1.46 | 0.643 | -0.303 | -0.39 | -2.15 | 1.51 | -1.77 (inactive) | -0.516 | -0.569 | -1.51 (inactive) |
| CC(C)c1ccc(NN2C(C(O)C(c3ccccc3)c3ccccc3)C=CC3C(=O)N(c4ccccc4)C(=O)C32)cc1 (stereo not given) | -0.447 | -0.306 | -0.0211 | -0.535 | -0.967 | -0.988 | -0.8 (inactive) | -0.107 | 0.798 | -2.05 (inactive) |
| CCCCCN1CC=CC23O[C@@H]4/C=C\CCCOC(=O)C4[C@H]2C(=O)N(CCCO)[C@@H]3C1=O (stereo not given in full) | -0.335 | 1.65 | -0.495 | 0.759 | 0.424 | -0.472 | -0.0755 (inactive) | 0.362 | 0.286 | 0.937 (inactive) |
| O=C1OCCC/C=C\[C@H]2OC34C=CCN(Cn5nnc6ccccc65)C(=O)[C@H]3N(CCCCCCO)C(=O)[C@@H]4C12 (stereo not given in full) | 1.06 | 0.469 | 1.42 | 1.8 | -0.0474 | 0.733 | 0.932 (inactive) | -0.263 | -1.14 | 0.818 (inactive) |
| O=C1NC(=O)C2C1C=CC(C(O)c1ccccc1)N2Nc1ccc(Cl)cc1Cl (stereo not given) | 0.0862 | -0.0715 | -1.48 | -3.55 | -3.28 | -3.07 | -0.544 (inactive) | -1.09 | -1.59 | -1.92 (inactive) |
| C[N+](C)(C)CCCC[C@@H]1NC(=O)[C@@H]2C[C@H](C(=O)NCCCCCN)[C@H](c3cccc(OCCO)c3)N2C1=O | 1.53 | 0.698 | 1.45 | 0.423 | 0.16 | 1.03 | -0.117 (inactive) | 0.0947 | -0.198 | 0.0718 (inactive) |
| CC(=O)NCCCC[C@@H]1NC(=O)[C@@H]2C[C@H](C(=O)NCCCCN(C)C)[C@H](c3cccc(OCCO)c3)N2C1=O | 0.0857 | -0.749 | -0.506 | -0.589 | -0.486 | -0.085 | -0.24 (inactive) | -0.569 | -0.436 | 0.604 (inactive) |
| C=C(CCCC)C(=O)CC[C@@H](OC(=O)c1cccnc1)c1ccc(CO)o1 | 0.274 | 0.149 | 0.909 | -0.238 | -0.156 | -1.35 | -0.123 (inactive) | 0.736 | -0.0347 | -0.192 (inactive) |
| O=C1C2C=CC(C(O)C(c3ccccc3)c3ccccc3)N(n3cnnc3)C2C(=O)N1Cc1ccccc1 (stereo not given) | -1.03 | 0.0304 | -1.13 | -1.09 | -0.23 | -1.26 | -1.26 (inactive) | -0.42 | 0.153 | -0.387 (inactive) |
| COC(=O)[C@@]1(Cc2ccc(F)cc2)[C@H]2c3cc(C(=O)N(C)C)n(Cc4nc5ccccc5[nH]4)c3C[C@H]2CN1C(=O)c1ccccc1 | -0.788 | -0.0882 | -0.49 | -1.09 | -0.184 | -0.0736 | -0.156 (inactive) | -0.207 | -2.16 | 0.406 (inactive) |
| Cc1ccc(S[C@]2(C(=O)NC3CC3)CC(=O)N(C3Cc4ccccc4C3)[C@@H]2c2ccc(CO)cc2)cc1 | 3.2 | 0.785 | 1.51 | 0.498 | 0.244 | 2.78 | 0.569 (inactive) | 0.763 | -0.0488 | -1.23 (inactive) |
| CC(C)(C)OC(=O)CC[C@]12N=C(c3ccc(OCCCO)cc3)O[C@H]1c1ccccc1N(CCS(=O)(=O)c1ccccc1)C2=O | 1.16 | 0.308 | 1.44 | -1.52 | -0.568 | -0.784 | 1.45 (inactive) | -1.09 | -0.719 | -1.71 (inactive) |
